Results on 36 compounds are retold here after PubChem BioAssay.

Molecules are shown by their SMILES.

One assay is described as follows: small molecules captured by biotinylated probe aFSTL3 – biochemical, small-molecule microarray, fluorescence 635/667, stem cell growth factor project, primary screen (AID 1064).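 Note: measures binding of the biotinylated anti-FSTL3 antibody to printed compounds.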 The following applies: higher = more signal.
For the compound `COCCOC(=O)N1C(=O)[C@@]2(c3cc(C#CCNC(N)=O)ccc31)[C@H](C(N)=O)[C@H]1C(=O)O[C@H](c3ccccc3)[C@H](c3ccccc3)N1[C@@H]2c1ccc(O)cc1`, the composite z-score is -0.0585. `C=C1C(=O)C=C2CN(C(=O)c3ccccc3)[C@@](Cc3ccc(F)cc3)(C(=O)OC)[C@@H]12` came in with a composite z-score of 0.891. With `CC(C)(C)OC(=O)N1[C@@H](C=C(Br)Br)COC1(C)C`, the composite z-score is -0.195. In turn, `O=C1C[C@@](C(=O)NCC(F)(F)F)(c2ccc([N+](=O)[O-])cc2)[C@@H](c2ccc(CO)cc2I)N1CC12CC3CC(CC(C3)C1)C2` showed a composite z-score of -0.405. `Cc1cccc([C@H]2C[C@H]3C(Br)=C[C@@]2(CO)C(=O)[C@]32CO2)c1` gave a composite z-score of -0.053. `COC(=O)C(CC#Cc1ccc2c(c1)[C@]1(C(=O)N2)[C@H](c2ccccc2OCCO)N2[C@H](c3ccccc3)[C@H](c3ccccc3)OC(=O)[C@H]2[C@@H]1C(=O)N1CCN(c2ncccn2)CC1)C(=O)OC` registered a composite z-score of -0.35. On to `O=C1NC(=O)C2C1C=CC(C(O)c1ccc(F)cc1)N2Nc1ccc(Cl)cc1Cl` (centres undefined), for which the composite z-score turned out to be 0.848. The same measure, in the same setting: to `C=CCOC(=O)[C@@H]1[C@H]2C(=O)O[C@H](c3ccccc3)[C@H](c3ccccc3)N2[C@H](c2ccc(OCCOC(=O)[C@@H]3C[C@@H]4C(=O)N[C@@H](CC(C)C)C(=O)N4[C@@H]3c3ccc(O)cc3)cc2)[C@@]12C(=O)Nc1ccc(I)cc12` belongs -0.479; to `COC(=O)c1ccc(OC)c(/C=C\CC(OC(=O)c2ccncc2)c2ccccc2)c1` (centres undefined), -0.273. The compound `COC(=O)[C@@]1(Cc2ccc(F)cc2)[C@H]2c3cc(C(=O)N4CCCC4)n(CCSCCO)c3C[C@H]2CN1C(=O)c1ccccc1` showed a composite z-score of 0.349. On to `Cc1c(NC(=O)/C(C#N)=C/C=C/c2ccc([N+](=O)[O-])cc2)c(=O)n(-c2ccccc2)n1C`, for which the composite z-score was -0.309. Consider `COc1ccc([Si](C)(C)[C@H]2[C@H](CC(=O)N(CCO)Cc3ccccc3)O[C@@]3(C(=O)N(Cc4cccc(N5CCCCC5=O)c4)c4ccccc43)[C@@H]2C)cc1`, for which the composite z-score is -0.4.

For `O=C1c2ccccc2[C@@]2(Cc3ccccc3N(CC(F)(F)F)C2=O)[C@H](c2ccc(CO)cc2)N1Cc1ccccc1`, the composite z-score is 0.386. As for `CC(C)C[C@@H]1NC(=O)[C@@H]2C[C@H](C(=O)NCCCCCNC(=O)CS)[C@H](c3ccc(O)cc3)N2C1=O`, the composite z-score stood at 0.0099. Still for that read-out and setting: under `COc1ccc(C(O)C2C=CC3C(=O)N(C)C(=O)C3N2Nc2ccccc2)cc1` (centres undefined) stands 0.402. `Cc1ccc(S[C@]2(C(=O)NCCN3CCOCC3)CC(=O)N(C(C)C)[C@@H]2c2ccc(CO)cc2I)cc1` showed a composite z-score of 1.15.

Regarding `COc1ccc([Si](C)(C)[C@H]2[C@H](CC(=O)N(CCO)Cc3ccccc3)O[C@@]3(C(=O)N(Cc4ccc(N5C(=O)c6cccc7cccc5c67)cc4)c4ccccc43)[C@@H]2C)cc1`, the composite z-score was -0.0915. Turning to `COC(=O)[C@@]1(Cc2ccccc2)[C@H]2c3cc(C(=O)N(C)C)n(CCF)c3C[C@H]2CN1C(=O)c1ccccc1`, the composite z-score worked out at 1.57. In turn, `C=CCC(OC(C)=O)[C@@H]1[C@@H](N(Cc2ccc(-c3ccccc3)cc2)C(=O)Cc2ccc(OC)cc2)c2cc(OCCCO)ccc2N1C(=O)c1ccc2ccccc2c1` (some centres undefined) came in with a composite z-score of -0.286. Consider `C=C(C(=O)CC[C@@H](OC(=O)c1cccnc1)c1cccc(OCCO)c1)C(C)C`, for which the composite z-score is -0.512. In the case of `CCCC=C(CCC)[C@@H](NC(=O)c1ccc(C(=O)OC)cc1)c1ccc(C(=O)OC)cc1`, the composite z-score was 0.0362. Consider `[N-]=[N+]=NCc1ccccc1C[C@]1(C(=O)N2CCCCC2)COC(c2ccc(OCCCO)cc2)=N1`, for which the composite z-score came to 0.438. In the case of `COC(=O)[C@@]1(Cc2ccc(F)cc2)[C@H]2c3cc(C(=O)N4CCCC4)n(Cc4ccc(OC(F)(F)F)cc4)c3C[C@H]2CN1C(=O)c1ccccc1`, the composite z-score came out at 0.262. `Cc1ccc(S[C@]2(C(=O)NCc3ccccc3)CC(=O)N(Cc3ccccc3C(F)(F)F)[C@@H]2c2ccc(CO)cc2I)cc1` gave a composite z-score of 0.412.

In the case of `COCCOC(=O)N1C(=O)[C@@]2(c3cc(C#CC4(O)CCCCCC4)ccc31)[C@H](C(N)=O)[C@H]1C(=O)O[C@H](c3ccccc3)[C@H](c3ccccc3)N1[C@@H]2c1ccc(OCCO)cc1`, the composite z-score is -0.243. In the case of `OCCCc1cc[n+](Cc2cc3c(cc2Br)OCO3)cc1`, the composite z-score stood at 0.622.

Another assay is described as follows: binders from COS7 lysate, DM2A8 probe, primary screen, torsin A project, cell lysate, small-molecule microarray, fluorescence 635/667 (AID 1065). The following applies: higher = more signal, COS7 lysate expressing mutant human TOR1A.
Take `CC(C)c1ccc(NN2C(C(O)C3CCCCC3)C=CC3C(=O)N(c4ccccc4)C(=O)C32)cc1` (centres undefined): the composite z-score is 0.333. With `COc1ccc(C(=O)Nc2ccc(CN3C(=O)[C@]4(O[C@H](CC(=O)N(CCO)Cc5ccccc5)[C@@H]([Si](C)(C)c5ccc(OC)cc5)[C@@H]4C)c4ccccc43)cc2)cc1`, the composite z-score is 1.22. `CCOC(=O)C=C1C[C@@H](c2cccc([N+](=O)[O-])c2)O[C@@H](c2cccc([N+](=O)[O-])c2)O1` registered a composite z-score of 0.178. For the compound `CC[C@@H]1C=C(C(=O)O)[C@H](c2cccc(Cl)c2)N1S(=O)(=O)c1ccc(C)cc1`, the composite z-score came out at 0.969. Still for that read-out and setting: to `C=CCOC(=O)[C@H]1[C@@H]2C(=O)O[C@@H](c3ccccc3)[C@@H](c3ccccc3)N2[C@@H](c2ccc(OCCOC(=O)[C@@H]3C[C@@H]4C(=O)N[C@@H](Cc5ccccc5)C(=O)N4[C@@H]3c3ccc(O)cc3)cc2)[C@]12C(=O)Nc1ccc(I)cc12` belongs 0.0366; to `COC(=O)C1=CC(c2ccc(CO)cc2)=CC(C2CC2)N(Cc2cc3c(cc2Br)OCO3)C=C1C(=O)OC` (centres undefined), 1.64; to `O=C1O[C@H](c2ccccc2)[C@H](c2ccccc2)N2[C@H]1[C@@H](C(=O)O)[C@]1(C(=O)Nc3ccc(C#CC4(O)CCCCCC4)cc31)[C@H]2c1ccccc1OCCO`, 1.43.

Compound `CCCCCCc1nc(-c2ccc(OC)nc2)c(C)c2c1[Si](C(C)C)(C(C)C)OC2` displayed a composite z-score of -0.0637. In turn, `[N-]=[N+]=NCc1ccccc1[C@H]1OC(c2ccc(OCCCO)cc2)=N[C@@]1(Cc1ccccc1N=[N+]=[N-])C(=O)N1CCOCC1` gave a composite z-score of -0.154. The compound `C=CCOC(=O)[C@H]1[C@@H]2C(=O)O[C@@H](c3ccccc3)[C@@H](c3ccccc3)N2[C@@H](c2ccc(OCCOC(=O)[C@H]3C[C@H]4C(=O)NCC(=O)N4[C@H]3c3cccc(OCCO)c3)cc2)[C@]12C(=O)Nc1ccc(I)cc12` registered a composite z-score of 0.469. On the same count and under the same terms, under `COCCOC(=O)N1C(=O)[C@@]2(c3cc(C#CCNC(N)=O)ccc31)[C@H](C(N)=O)[C@H]1C(=O)O[C@H](c3ccccc3)[C@H](c3ccccc3)N1[C@@H]2c1ccc(O)cc1` stands 0.0947; under `C=C1C(=O)C=C2CN(C(=O)c3ccccc3)[C@@](Cc3ccc(F)cc3)(C(=O)OC)[C@@H]12`, -0.595; under `CC(C)(C)OC(=O)N1[C@@H](C=C(Br)Br)COC1(C)C`, -0.0287. As for `O=C1C[C@@](C(=O)NCC(F)(F)F)(c2ccc([N+](=O)[O-])cc2)[C@@H](c2ccc(CO)cc2I)N1CC12CC3CC(CC(C3)C1)C2`, the composite z-score is -0.0271. In turn, `Cc1cccc([C@H]2C[C@H]3C(Br)=C[C@@]2(CO)C(=O)[C@]32CO2)c1` registered a composite z-score of -0.65. With `COC(=O)C(CC#Cc1ccc2c(c1)[C@]1(C(=O)N2)[C@H](c2ccccc2OCCO)N2[C@H](c3ccccc3)[C@H](c3ccccc3)OC(=O)[C@H]2[C@@H]1C(=O)N1CCN(c2ncccn2)CC1)C(=O)OC`, the composite z-score amounted to 0.474. Same read-out and setting: to `O=C1NC(=O)C2C1C=CC(C(O)c1ccc(F)cc1)N2Nc1ccc(Cl)cc1Cl` (centres undefined) belongs -0.335. With `C=CCOC(=O)[C@@H]1[C@H]2C(=O)O[C@H](c3ccccc3)[C@H](c3ccccc3)N2[C@H](c2ccc(OCCOC(=O)[C@@H]3C[C@@H]4C(=O)N[C@@H](CC(C)C)C(=O)N4[C@@H]3c3ccc(O)cc3)cc2)[C@@]12C(=O)Nc1ccc(I)cc12`, the composite z-score is 0.17. For `COC(=O)c1ccc(OC)c(/C=C\CC(OC(=O)c2ccncc2)c2ccccc2)c1` (centres undefined), the composite z-score was 0.285. For `COC(=O)[C@@]1(Cc2ccc(F)cc2)[C@H]2c3cc(C(=O)N4CCCC4)n(CCSCCO)c3C[C@H]2CN1C(=O)c1ccccc1`, the composite z-score was -0.366. `Cc1c(NC(=O)/C(C#N)=C/C=C/c2ccc([N+](=O)[O-])cc2)c(=O)n(-c2ccccc2)n1C` had a composite z-score of 0.129. Regarding `COc1ccc([Si](C)(C)[C@H]2[C@H](CC(=O)N(CCO)Cc3ccccc3)O[C@@]3(C(=O)N(Cc4cccc(N5CCCCC5=O)c4)c4ccccc43)[C@@H]2C)cc1`, the composite z-score came out at 1.12. As to `O=C1c2ccccc2[C@@]2(Cc3ccccc3N(CC(F)(F)F)C2=O)[C@H](c2ccc(CO)cc2)N1Cc1ccccc1`, the composite z-score came to 0.0025.

Turning to `CC(C)C[C@@H]1NC(=O)[C@@H]2C[C@H](C(=O)NCCCCCNC(=O)CS)[C@H](c3ccc(O)cc3)N2C1=O`, the composite z-score came out at 1.8. With `COc1ccc(C(O)C2C=CC3C(=O)N(C)C(=O)C3N2Nc2ccccc2)cc1` (centres undefined), the composite z-score was 0.467. The same measure, in the same setting: under `Cc1ccc(S[C@]2(C(=O)NCCN3CCOCC3)CC(=O)N(C(C)C)[C@@H]2c2ccc(CO)cc2I)cc1` stands -0.158; under `COc1ccc([Si](C)(C)[C@H]2[C@H](CC(=O)N(CCO)Cc3ccccc3)O[C@@]3(C(=O)N(Cc4ccc(N5C(=O)c6cccc7cccc5c67)cc4)c4ccccc43)[C@@H]2C)cc1`, 0.285; under `COC(=O)[C@@]1(Cc2ccccc2)[C@H]2c3cc(C(=O)N(C)C)n(CCF)c3C[C@H]2CN1C(=O)c1ccccc1`, 2.12. In turn, `C=CCC(OC(C)=O)[C@@H]1[C@@H](N(Cc2ccc(-c3ccccc3)cc2)C(=O)Cc2ccc(OC)cc2)c2cc(OCCCO)ccc2N1C(=O)c1ccc2ccccc2c1` (some centres undefined) registered a composite z-score of 1.09. `C=C(C(=O)CC[C@@H](OC(=O)c1cccnc1)c1cccc(OCCO)c1)C(C)C`: the composite z-score is -0.0785. On to `CCCC=C(CCC)[C@@H](NC(=O)c1ccc(C(=O)OC)cc1)c1ccc(C(=O)OC)cc1`, for which the composite z-score is -0.312. `[N-]=[N+]=NCc1ccccc1C[C@]1(C(=O)N2CCCCC2)COC(c2ccc(OCCCO)cc2)=N1` yielded a composite z-score of 0.184. With `COC(=O)[C@@]1(Cc2ccc(F)cc2)[C@H]2c3cc(C(=O)N4CCCC4)n(Cc4ccc(OC(F)(F)F)cc4)c3C[C@H]2CN1C(=O)c1ccccc1`, the composite z-score is -0.292.
